Source: PubChem
Shown is part of a subset that was picked to be rich in hits.
mHTT-CaM PPI inh: mutant huntingtin-calmodulin interaction inhibitors – biochemical, AlphaScreen, primary screen; AID 1671202, 2021; inhibition, % at 15 µM; 190,000 tested, 3.6% active; AlphaScreen His-mHTT/GST-CaM binding, luminescence;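 further: 0% = both proteins with DMSO and 100% = one protein alone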
Pf apPOL block: Pf-apPOL inhibitors, biochemical, fluorescence | Plasmodium falciparum apicoplast DNA polymerase (apPOL) | 210,000 tested, 0.25% active | Recombinant Pf-apPOL, molecular beacon fluorescence, 1.5 h | inhibition, % at 10 µM
* marks the source's active call; other numbers are inactive results; / = no result given. No stated cut-off is given here; in the data, active means inhibition above about 50%; inactive means the rest.

SMILES	mHTT-CaM PPI inh	Pf apPOL block
CC1CCCCN1CC(=O)N1N=C(c2ccc(F)cc2)CC1c1cccn1C (configuration not stated)	60*	-2
CCOc1ccc(S(=O)(=O)Nc2cnc3ccccc3c2)cc1	-4	8
Cc1cccc(C(=O)N2CCCC2COc2ccc(C(=O)NC3CC3)cc2)c1 (configuration not stated)	1	5
Cn1c(SCc2ccccc2Cl)nc2ccccc2c1=O	-3	-1
CCn1ccnc1C(O)c1ccc(C(C)C)cc1 (configuration not stated)	3	-4
COc1cc2c(cc1[N+](=O)[O-])OCO2	-5	/
CC(NC(=O)c1cc2n(n1)C(C(F)(F)F)CC(c1ccccc1)N2)c1ccccc1 (configuration not stated)	2	-10
N#Cc1c(SCC(=O)Nc2nccs2)sc2c(O)cc(=O)[nH]c12	51*	/
O=C(COc1ccccc1Br)Nc1ccc(Cl)c(C(F)(F)F)c1	-3	71*
O=c1oc2ccccc2cc1-c1cnc(-c2ccncc2)o1	-4	-4
CC(=O)NC(c1ccccc1)c1cc([N+](=O)[O-])c2cccnc2c1O (configuration not stated)	100*	0
Cc1cccc2c1[nH]c1nc(NN)nnc12	66*	-1
Cc1nn(Cc2ccc(F)cc2)c(C)c1NC(=O)c1noc2c1CCCCC2	53*	-5
CCN(CC)c1ccc(N=Nc2c(O)ccc3ccccc23)cc1	/	-12
O=C(Nc1ccc(O)c(-c2nc3ccccc3s2)c1)c1ccc([N+](=O)[O-])cc1	-1	0
Fc1ccc(C2Nc3c(F)cccc3C3C=CCC32)cc1 (configuration not stated)	57*	-6
O=[N+]([O-])c1cc(Nc2ccccc2)c(C=Nc2ccccc2)c([N+](=O)[O-])c1	51*	3
O=C(Nc1cc(Cl)cc(Cl)c1)N1CCCN(Cc2ccccc2)CC1	/	-11
O=[N+]([O-])c1ccc(N2CCCCCC2)nc1	5	99*
CC1(C)CC(=O)C2=C(C1)OC(N)=C(C#N)C2c1ccc(F)cc1 (configuration not stated)	4	-6
COc1cc(C2Nc3ccc([N+](=O)[O-])cc3C3C=CCC32)cc(OC)c1OC (configuration not stated)	71*	2
O=C(NC1CCCCCC1)C1CCCN(c2ncnc3c2nc2n3CCCCC2)C1 (configuration not stated)	1	3
CCn1ccc(C(=O)N2CCC(c3nncn3-c3ccccc3)CC2)n1	3	0
CC(C)(C)n1nc2c(c1NC(=O)c1ccco1)CSC2	71*	39
O=C(Nc1ccc2c(c1)OCCO2)C1CC(=O)N(CCc2c[nH]c3ccc(F)cc23)C1 (configuration not stated)	43	1
SMILES	mHTT-CaM PPI inh	Pf apPOL block
CN1CCN(C(CNC(=O)NCc2ccccc2)c2ccc3c(c2)CCCN3C)CC1 (configuration not stated)	37	-12
COc1ccccc1CNC(=O)c1ccc2c(c1)NC(=O)C(N1CCCC1)S2 (configuration not stated)	7	-8
Cc1cccc(C(=O)Sc2n[nH]c(=O)[nH]c2=O)c1	70*	-12
Cc1ccc(C)c(N2CCN(C(=O)c3cccc(-c4nccnc4N(C)C)c3)CC2)c1	44	0
N#CC1=C(N)N(c2cccc(Br)c2)C2=C(C(=O)CCC2)C1c1cccs1 (configuration not stated)	68*	2
Cc1cc(Br)c2c3c(c(N)c(=O)[nH]c13)-c1ccccc1C2=O	29	-2
CCC(=O)N1CCc2c(c(-c3nc(-c4cccc(F)c4)no3)nn2C)C1	-5	-4
Cc1cc(=O)[nH]c(-n2nc(-c3ccccc3)cc2NC(=O)CCSc2ccccc2)n1	-13	-10
CC(=O)N1CCCC(c2ccnc(Nc3cccc(F)c3)n2)C1 (configuration not stated)	32	-2
COc1ccc(CN2CCc3nc(N4CCC(C)CC4)ncc3C2)cc1	4	-2
CCNc1cc(N2CCCC(CCC(=O)Nc3ccc(OC)cc3OC)C2)ncn1 (configuration not stated)	17	-6
N#CC1=C(N)C(C#N)(C#N)C(c2ccc(O)cc2)C2CCCC=C12 (configuration not stated)	-3	-4
COc1cccc(COc2coc(C(=O)NCCC3=CCCCC3)cc2=O)c1	0	0
COc1ccc(N2CCN(Cc3ccc(OC)c(C)c3OC)CC2)cc1	18	-8
O=C(Nc1ccc(-c2nc3ccccc3s2)cc1)c1ncn[nH]1	54*	-6
CC(=O)N1CCc2cc(Br)cc(S(=O)(=O)N(C)c3cccc(C)c3)c21	23	-5
